# Screens from PubChem BioAssay.
# Only some compounds are listed: those with a hit (about 2.3% of all), similar ones and a draw of the others.
# GLP-1R inv ag – inverse agonists of human GLP-1 receptor. 1.6% of 410,000 active. HEK293 GLP-1R CRE-luciferase, luminescence, 24 h; GLP-1R form is constitutively active. Potency, µM (doses to about 38.3 µM), for inactives: top-dose activity change, negative = inhibition, most hits filed as inhibitors; further: on the % scale 0 is the no-effect control and ±100 the full control effect; nearly all actives have a fitted effect of over 55% in size
#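 Seeding at 200 cells/uL, 12 h culture, 24 hr compound treatment, then luciferase reagent and a luminescence read; cells are HEK293 stably expressing a constitutively active GLP-1R plus cAMP-responsive luciferase.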
# GLS inh – glutaminase GLS (human) inhibition; GLS enzymatic activity, qHTS titration; Potency, µM (doses to about 45.5 µM), for inactives: at the highest dose activity change, negative = inhibition, hits mostly inhibitors; 0.21% of 410,000 active; AID 624170; further: on the % scale 0 is the no-effect control and ±100 the full control effect
#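 Assay buffer: 45 mM KH2PO4 pH 8.2, 0.02% Tween-20. hKGA acts on L-glutamine (1 mM solution added); product glutamate is reported by an oxidase/peroxidase Amplex Red coupling, with fluorescence taken at baseline and 30 min.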
# GLP1R ag – activates the human GLP-1 receptor. Potency, µM (series often up to 45.6 µM), inactives show top-dose activation, most hits filed as activators. 0.007% of 380,000 active. HEK293 GLP-1R CRE-luciferase, luminescence, 4-6 h; cells express a hypersensitive GLP-1R form; further: % of control where 0% means no effect
# 12-LOX inh – inhibitors of human 12S-lipoxygenase ALOX12; 1.1% of 580,000 active; P18054; Potency, µM (top dose mostly 108 µM), without a hit: top-dose activity change, negative = inhibition, hits mostly inhibitors; AID 1671190; purified 12hLO, xylenol orange hydroperoxide absorbance; further: on the % scale 0 is the no-effect control and ±100 the full control effect
# Target sequence (P18054 whole entry, looked up): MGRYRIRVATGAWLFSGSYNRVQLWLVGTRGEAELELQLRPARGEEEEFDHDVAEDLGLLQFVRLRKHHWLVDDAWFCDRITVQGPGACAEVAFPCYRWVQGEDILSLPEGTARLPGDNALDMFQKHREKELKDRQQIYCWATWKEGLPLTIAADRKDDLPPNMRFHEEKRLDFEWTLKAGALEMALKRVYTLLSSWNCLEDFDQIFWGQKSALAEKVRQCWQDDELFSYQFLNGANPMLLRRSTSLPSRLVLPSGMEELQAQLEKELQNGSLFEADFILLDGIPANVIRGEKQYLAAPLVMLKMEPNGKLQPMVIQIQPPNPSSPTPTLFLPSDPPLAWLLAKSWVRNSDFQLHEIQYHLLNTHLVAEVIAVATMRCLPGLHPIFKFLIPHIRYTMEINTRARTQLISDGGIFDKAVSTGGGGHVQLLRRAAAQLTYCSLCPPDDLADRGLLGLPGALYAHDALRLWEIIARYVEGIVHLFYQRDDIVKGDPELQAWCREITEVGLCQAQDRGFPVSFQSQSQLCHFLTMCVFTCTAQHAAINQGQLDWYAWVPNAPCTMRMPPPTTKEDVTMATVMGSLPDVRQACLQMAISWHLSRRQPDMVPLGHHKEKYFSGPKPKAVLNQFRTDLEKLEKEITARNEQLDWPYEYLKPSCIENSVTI
#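 Purified human 12hLO at 150 nM in 25 mM Hepes, 0.01% Triton X-100, pH 7.0, preincubated 15 min at room temperature with compound. Reaction started with 40 uM arachidonic acid, 30 min at room temperature. Hydroperoxide measured by Fe-xylenol orange, 573/405 nm absorbance ratio.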
# GRP78 ERSR act – inducers of ER stress response in human glioma cells; 0.02% of 420,000 active; Potency, µM, inactives show at the highest dose activation, most hits filed as activators; U87-MG GRP78 promoter luciferase reporter, 16 h; further: series mostly up to about 76 µM; % of control where 0% means no effect; nearly all actives have a fitted effect of over 35% in size
#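 ERSR induction read as luciferase luminescence (Bright-Glo, 10 min at room temperature) in stably transfected human U87-MG glioma cells exposed to compounds for 16 h, using GRP78 as sensor.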
# PTHR1 agonist – activates the human parathyroid hormone receptor PTHR1; Q03431; HEK293 GP2 PTHR1 cells, GloSensor cAMP luminescence, 1 h; Potency, µM (highest dose often 115 µM), for the others: top-dose activation, most hits filed as activators; 0.075% of 410,000 active; AID 743266; further: nearly all actives have a fitted effect of over 55% in size
#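 HEK-293-derived GP2 cells expressing PTHR1 and a GloSensor cAMP reporter, 3,000/well, plated overnight, given luciferin plus IBMX (each 0.5 mM as added) for 1 h at 37 °C, then compound for 1 h at 37 °C. Luminescence was read after 15 min at room temperature.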
# * hit, by the source's call; i = inactive; ? = inconclusive; / = no result given; ! = not active in a repeat; [ ] = another dose, or the depositor's remark. The call rests on the fitted dose curve; in most records, active means well fitted curve in the direction sought with a large enough effect; inconclusive means small, poorly fitted or top-dose-only effect, or another doubt; inactive means no such curve, though single readings can be large; an effect the other way counts as inactive or inconclusive. Potency means the concentration at half of the fitted maximal effect.
SMILES,GLP-1R inv ag,GLS inh,GLP1R ag,12-LOX inh,GRP78 ERSR act,PTHR1 agonist
O=C(O)c1cc(N2CCCCC2)nc2ccccc12,0.5%,-16.1%,-2.3%,-2.1%,-4.4%,i
CC(C)(C)c1ccc(-c2nnc(SCC(=O)N3CCOC3=O)n2C2CCCC2)cc1,/,/,/,-27.8%,/,/
CC(C(=O)NNS(=O)(=O)c1cccc(C(F)(F)F)c1)n1nnc(N2CCOCC2)n1 (stereo unspecified),10.1%,-0.5%,1.5%,3.55µM*,0.8%,-23.5%
Cc1oc(-c2ccccc2)nc1C(=O)NCc1ccccc1,/,/,/,17.8µM*,/,/
COc1ccccc1C(NC(=O)C1CCN(CCc2ccc(Br)cc2)CC1)c1ccccn1 (stereo unspecified),?,-8.4%,-5.1%,39.8µM*,-2.0%,-2.7%
O=C(COc1ccccc1)Nc1cc(C(F)(F)F)ccc1N1CCCC1,12.6µM*,6.6%,3.1%,-13.4%,-3.6%,-38.6%[57.5 µM]
O=C(NC[C@H]1Cn2c(-c3ccccc3)cnc2CO1)c1cnccn1,/,/,/,45.6%[176 µM],/,/
COc1ccccc1NC(=O)Nc1nc(CC(=O)Nc2cc(F)ccc2F)cs1,5.62µM*,-2.6%,-6.2%,?,-1.6%,-15.2%
Cc1ccc(S(=O)(=O)NC(C)CN2CCOCC2)cc1F (stereo unspecified),/,/,/,-19.2%,/,/
O=C(Nc1ccc2oc(-c3ccccc3)nc2c1)c1ccc(Cl)cc1,/,/,/,4.2%,/,/
CCOc1cc(/C=N/NC(=O)N/N=C/c2ccc(O)c(OCC)c2)ccc1O,?,8.91µM*,14.3%,83.1%,-3.5%,-2.0%
CC(C)Cc1nc(OCC(=O)N2CCCCC2)c(C#N)c2c1CCCC2,/,/,/,-0.3%,/,/
COc1ccc(CN(C)Cc2c(O)ccc3cc(Br)ccc23)cc1OC,?,2.4%,10.8%,28.2µM*,6.9%,-59.8%
C#CCOCCOCCOCCNc1nc(N2CCN(C(=O)CCCCCCCCCCNC(=O)[C@H]([C@@H](C)CC)n3cc(CCCCN=C(N)N)nn3)CC2)nc(N2CCN(C(=O)CCCCCCCCCCNC(=O)[C@H](CCCCN)n3cc(C)nn3)CC2)n1,?,15.8µM*,-5.5%,/,-10.3%,-47.0%
Nc1ccc(N2CCCCC2)cc1N1CCCCC1,-3.2%,17.0%,-10.9%,253.6%,-0.9%,-9.4%
Cc1ccccc1C(=O)Nc1cccc(N)c1,-20.9%,16.5%,-0.9%,1.1%,-2.0%,i
CCO[C@@H]1OC(C(=O)N2CCCCCCC2)=C[C@H](c2ccc(C(F)(F)F)cc2)[C@H]1CCCO,10µM*,-2.3%,20.0%,-5.5%,-0.1%,-4.9%
CCn1c(SCc2nc(-c3ccccc3OC)no2)nnc1-c1ccco1,/,/,/,-4.1%,/,/
Cc1cccc(C(=O)NC(Nc2cccc(Cl)c2)C(Cl)(Cl)Cl)c1 (stereo unspecified),/,/,/,45.4%,/,/
Cc1ccc2[nH]c3c(c2c1)CN(C(=O)CN1CCSCC1)CC3,/,/,/,141.9%,/,/
CCCc1n[nH]c(=S)n1Cc1ccco1,15.4%,8.1%,-1.7%,-7.6%,-4.0%,i
COc1cc(-c2noc(-c3ccc(S(=O)(=O)N4CCOCC4)o3)n2)ccc1OC(C)C,/,/,/,22.2%,/,/
CCCc1cc(-c2n[nH]c(=S)n2-c2cccc(C)c2)cs1,-5.7%,-28.5%,12.8%,44.7µM*,1.8%,-3.3%
O=C(OCc1nc2ccccc2o1)c1ccccc1F,/,/,/,2.5%,/,/
COCCNc1nc(-c2c(C)noc2C)nc2ccccc12,/,/,/,-13.7%,-1.6%,/
CCc1cccc2c(/C=C(/C#N)c3nc4cc(C)c(C)cc4[nH]3)c[nH]c12,/,/,/,14.9%,/,/
Cc1ccc(C)c(CN2C(=O)c3ccccc3S(=O)c3ccc(C(=O)N4CCN(c5ccccn5)CC4)cc32)c1 (stereo unspecified),2.24µM*,-3.3%,14.2%,4.2%,0.6%,i
